PubChem BioAssay AID1063 (University of Pittsburgh Molecular Library Screening Center, 2008)
Among all 200,000 compounds or so, about 18,000 (9%) were called active. The sample holds actives, similar compounds and a random draw of the others, so the mix is not that of the screen. Unmarked numbers belong to inactive results. Rule as the data show it: active = inhibition above about 50%; inactive = the rest.

Test: antileishmanial activity against promastigotes – primary screen (AID 1063);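 also: promastigotes grown with compound for 44 hours at 28 °C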
Details: Leishmania major promastigotes, resazurin fluorescence viability; at 10 µM; stronger effect = higher value

Row | Structure (SMILES) | inhibition
1 | Cc1ccc(S(=O)(=O)NCCc2nnc3ccc(SCc4cccnc4)nn23)cc1 | -6.61%
2 | COc1ccc(S(=O)(=O)N2CCC(C(=O)N3CCOCC3)CC2)cc1OC | -6.25%
3 | COc1ccc(Cl)cc1N(CC(=O)N1CCCCC1)S(C)(=O)=O | -4.47%
4 | CCc1cc2c(=O)c(-c3ccc(F)cc3)c(C(F)(F)F)oc2cc1OCC(=O)O | 0.79%
5 | O=S(=O)(NCc1ccccc1)c1ccc(S(=O)(=O)N2CCCC2)cc1 | -7.35%
6 | CCCn1c(=NC(C)=O)c(C(=O)OCC)cc2c(=O)n3ccccc3nc21 | 7.11%
7 | NNc1nc2c(Cl)cccc2s1 | 99.1% (active)
8 | COCCn1c(C)cc(C2=NNC(=Nc3ccc(F)cc3)SC2)c1C | -1.36%
9 | S=c1[nH]nc2c3c4c(sc3ncn12)CCCC4 | 72.6% (active)
10 | CCOCCCn1c(NN)nc2ccccc2c1=O | -5.56%
11 | CCC1=C/C(=C\c2ccc3c(c2)OCO3)C(=O)S1 | 78.2% (active)
12 | COc1ccc(OCc2n[nH]c(=S)n2N)cc1 | -7.89%
13 | O=C(CSc1nnc2scc(-c3ccc(F)cc3)n12)NCc1ccco1 | -2.03%
14 | Cc1ccc(Nc2cc(C)nc3c(C)ccc([N+](=O)[O-])c23)cc1 | 87.2% (active)
15 | CC1Cc2ccccc2N1S(=O)(=O)c1c(N)n(C)c(=O)n(C)c1=O (stereo not given) | 99.8% (active)
16 | CCc1ccc2ncc(C(=O)c3ccccc3)c(N3CCOCC3)c2c1 | 10.5%
17 | CCc1nc2ccccc2c(C(=O)NCc2ccc(OC)cc2)c1C | -2.62%
18 | O=C(CN1CCC(O)(c2ccccc2)CC1)Nc1ccc2c(c1)OCCO2 | 3.55%
19 | CC(=O)c1ccc(NC(=O)C(C)NCc2ccc(Cl)cc2)cc1 (stereo not given) | -2.38%
20 | Cc1ccccc1NC(=O)c1nn(-c2ccc(F)c(F)c2)ccc1=O | -0.26%
21 | O=C(CN1CCCCCC1)NCCN1C(=O)S/C(=C\c2ccccc2Cl)C1=O | 1.89%
22 | COC(C(=O)Nc1ccc(C(C)=O)cc1)c1ccccc1 (stereo not given) | -5.21%
23 | CCc1c(C)nc2c(OC)cccc2c1Cl | -3.45%
24 | Cc1nonc1NC(=O)CSc1nc2ccccc2cc1C#N | 1.85%
25 | C/C(=C\C(=O)c1cccnc1)Nc1ccc(C)c(C)c1 | 20.1%
